According to PubChem BioAssay AID1159580 (chemical genetic matrix, 2015):
“And” between values parts separate entries of the source, which are not always exact repeats. Equal entries are not always repeated. Hit rate of the full screen: of about 5,500 compounds, about 2,000 (36%) were called active. Another 18% or so got no clear call; they are omitted. Cut-off read from the data, not from the text of the source: active = normalized growth mostly below about 0.91 (no sharp cut-off); inconclusive = no clear call, values can overlap the other calls; inactive = mostly above about 0.92. Some of the results follow.

Assay: chemical genetic growth profiling, strain panel (AID 1159580);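 note: tested at 20 µM; growth read once vehicle control cultures reached saturation at 30 °C; 1 = growth at the plate median or of vehicle wells; lower values mean less growth of the strain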
Settings: S. cerevisiae deletion strains, growth OD

Measured: normalized growth

CCCC(C(=O)OCCN(CC)CC)(c1ccccc1)c1ccccc1
inactive: locus YAL013W, strain DEP1, hits give low values 0.991 | locus YAL021C, strain ccr4, hits give low values 0.981 | locus YAL026C, strain drs2, hits give low values 1.01 | locus YAL030W, strain snc1, hits give low values 0.985 | locus YAL040C, strain CLN3, hits give low values 1.03 | locus YBR009C, strain hhf1, hits give low values 1 | locus YBR021W, strain FUR4, hits give low values 0.92 | locus YBR023C, strain chs3, hits give low values 1 | locus YBR171W, strain sec66, hits give low values 0.998 | locus YBR229C, strain ROT2, hits give low values 1.01 | locus YBR231C, strain swc5, hits give low values 0.992 | locus YBR279W, strain paf1, hits give low values 0.995 | locus YCL011C, strain gbp2, hits give low values 1.01 | locus YCL016C, strain dcc1, hits give low values 0.995 | locus YCL029C, strain bik1, hits give low values 1 | locus YCL061C, strain MRC1 (second series), hits give low values 0.993 | locus YCL069W, strain vba3, hits give low values 1.01 | locus YCR088W, strain abp1, hits give low values 1 | locus YDL005C, strain med2, hits give low values 1 | locus YDL035C, strain GPR1, hits give low values 0.99 | locus YDL040C, strain nat1, hits give low values 1.01 | locus YDL074C, strain BRE1, hits give low values 0.997 | locus YDL101C, strain DUN1, hits give low values 1 | locus YDL134C, strain PPH21, hits give low values 0.979 | locus YDL185W, strain tfp1, hits give low values 0.994 | locus YDL192W, strain arf1, hits give low values 0.994 | locus YDR001C, strain nth1, hits give low values 1.01 | locus YDR069C, strain doa4, hits give low values 0.99 | locus YDR101C, strain arx1, hits give low values 0.986 | locus YDR150W, strain NUM1, hits give low values 1 | locus YDR159W, strain sac3, hits give low values 1 | locus YDR162C, strain NBP2, hits give low values 0.997 | locus YDR195W, strain ref2 0.909 | locus YDR297W, strain sur2, hits give low values 1 | locus YDR318W, strain mcm21, hits give low values 0.993 | locus YDR334W, strain swr1, hits give low values 1.03 | locus YDR335W, strain msn5, hits give low values 1 | locus YDR363W, strain ESC2, hits give low values 1 | locus YDR388W, hits give low values 0.982 | locus YDR392W, strain spt3, hits give low values 0.962 | locus YDR502C, strain sam2, hits give low values 0.995 | locus YEL003W, strain gim4, hits give low values 0.999 | locus YEL037C, strain rad23, hits give low values 1 | locus YEL061C, strain CIN8 (second series), hits give low values 1.01 | locus YEL061C, strain CIN8, hits give low values 1 | locus YER002W, strain NOP16, hits give low values 1.02 | locus YER015W, strain faa2, hits give low values 1.01 | locus YER016W, strain bim1, hits give low values 0.987 | locus YER110C, hits give low values 0.999 | locus YER111C, strain swi4, hits give low values 1 | locus YER155C, strain BEM2 (second series), hits give low values 0.946 | locus YER155C, strain BEM2, hits give low values 1.01 | locus YER167W, strain BCK2, hits give low values 0.994 | locus YFR010W, strain ubp6, hits give low values 0.994 | locus YGL078C, strain dbp3, hits give low values 1.01 | locus YGL086W, strain mad1, hits give low values 0.988 | locus YGL167C, strain pmr1, hits give low values 0.999 | locus YGL173C, strain kem1, hits give low values 0.99 | locus YGL227W, strain vid30, hits give low values 1.01 | locus YGL240W, strain doc1, hits give low values 0.99 | locus YGL248W, strain PDE1, hits give low values 1.02 | locus YGL253W, strain hxk2, hits give low values 1.01 | locus YGR078C, strain PAC10, hits give low values 0.992 | locus YGR135W, strain pre9, hits give low values 0.958 | locus YGR229C, strain SMI1, hits give low values 0.976 | locus YGR252W, strain gcn5, hits give low values 0.877 | locus YHR013C, strain ard1, hits give low values 0.975 | locus YHR027C, strain rpn1, hits give low values 1 | locus YHR030C, strain SLT2, hits give low values 1 and 0.999 | locus YHR079C, strain IRE1 (second series), hits give low values 1.01 | locus YHR079C, strain IRE1, hits give low values 0.987 | locus YHR094C, strain hxt1, hits give low values 0.987 | locus YHR129C, strain ARP1, hits give low values 1.01 | locus YHR142W, strain chs7, hits give low values 1 | locus YHR200W, strain rpn10, hits give low values 0.993 | locus YIL066C, strain RNR3, hits give low values 0.987 | locus YIL073C, strain SPO22, hits give low values 1.01 | locus YIL125W, strain kgd1, hits give low values 0.996 | locus YIR030C, strain dcg1, hits give low values 0.989 | locus YJL092W, strain hpr5, hits give low values 1 | locus YJL095W, strain BCK1 (second series), hits give low values 0.994 | locus YJL095W, strain BCK1, hits give low values 0.996 and 0.988 | locus YJL115W, strain asf1, hits give low values 0.979 | locus YJL129C, strain trk1, hits give low values 1.01 | locus YJL134W, strain LCB3, hits give low values 1.01 | locus YJL154C, strain vps35, hits give low values 1.01 | locus YJL164C, strain tpk1, hits give low values 1 | locus YJL166W, strain qcr8, hits give low values 0.997 | locus YJL168C, strain set2, hits give low values 0.992 | locus YJL187C, strain SWE1 (second series), hits give low values 1.01 | locus YJL187C, strain SWE1, hits give low values 0.993 | locus YJR043C, strain POL32, hits give low values 1 | locus YJR066W, strain TOR1, hits give low values 0.954
active: locus YDR137W, strain rgp1, hits give low values 1.18 [resistant]
